The values that follow come from PubChem BioAssay (EPA / NIEHS).

Activity calls are given as the source filed them. Rule for the calls: active = hit-call score of the fitted dose curve at least 0.9, where 1 is the maximum; inactive = score below 0.9.

The AC50 is the concentration giving half of the maximal activity seen.

Conditions in all cases: mRNA level, 48 h; actives raise or lower the signal
Read-out in test [1]: Peroxisomal acyl-coenzyme A oxidase 1 (ACOX1) gene, ACOX1 (gene 51)
In words: LTEA_HepaRG_ACOX1: Life Technologies and Expression Analysis (LTEA) Assay for Peroxisomal acyl-coenzyme A oxidase 1 (ACOX1) gene using HepaRG (AID 2283467). Summed up: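 Human HepaRG hepatic cultures, 48 h treatment with test chemicals up to 100 uM. ACOX1 expression read by qRT-PCR relative to 0.5% DMSO vehicle.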

Read-out in test [2]: Alkaline Phosphatase, Placental (ALPP) gene, ALPP (gene 250)
In words: LTEA_HepaRG_ALPP: Life Technologies and Expression Analysis (LTEA) Assay for Alkaline Phosphatase, Placental (ALPP) gene using HepaRG (AID 2283468). Summed up: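 Expression of ALPP was quantified by qRT-PCR against three housekeeping genes in human HepaRG cultures treated for 48 h with an eight-point concentration series up to 100 uM. Activity in either direction was fitted relative to 0.5% DMSO.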

Read-out in test [3]: Bcl-2 (BAD) gene, BAD (gene 572)
In words: LTEA_HepaRG_BAD: Life Technologies and Expression Analysis (LTEA) Assay for Bcl-2 (BAD) gene using HepaRG (AID 2283469). Summed up: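 Activity values reflect up- or down-regulation of BAD mRNA in human HepaRG hepatic cells treated 48 h in serum-free medium, with eight-point half-log dosing capped at 100 uM and 0.5% DMSO vehicle.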

Read-out in test [4]: Bcl-2 (BAX) gene, BAX (gene 581)
Briefly: LTEA_HepaRG_BAX: Life Technologies and Expression Analysis (LTEA) Assay for Bcl-2 (BAX) gene using HepaRG (AID 2283470). In short, it runs like this: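 qRT-PCR read-out of BAX mRNA, normalized to three housekeeping genes, after 48 h chemical exposure of human HepaRG cells in serum-free induction medium; eight-point half-log series, top 100 uM, 0.5% DMSO vehicle; bidirectional fit versus DMSO.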

Read-out in test [5]: adenosine kinase (ADK) gene, ADK (gene 132)
Briefly: LTEA_HepaRG_ADK: Life Technologies and Expression Analysis (LTEA) Assay for adenosine kinase (ADK) gene using HepaRG (AID 2283471). In short, it runs like this: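 Differentiated HepaRG cells dosed 48 h in serum-free induction medium, 0.5% DMSO vehicle, eight half-log concentrations from 100 uM, in duplicate. ADK mRNA by TaqMan qRT-PCR normalised to ACTB, GAPDH, POLR2A; bidirectional fit versus DMSO.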

Read-out in test [6]: Alpha-fetoprotein (AFP) gene, AFP (gene 174)
In words: LTEA_HepaRG_AFP: Life Technologies and Expression Analysis (LTEA) Assay for Alpha-fetoprotein (AFP) gene using HepaRG (AID 2283472).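 For AC50: AFP transcript by TaqMan qRT-PCR normalized to ACTB GAPDH and POLR2A.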 In short, it runs like this:
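qRT-PCR (Fluidigm TaqMan) readout of AFP transcript, normalized to three housekeeping genes, fitted bidirectionally against 0.5% DMSO baseline. HepaRG cells received chemicals for 48 h in serum-free induction medium, top concentration 100 uM, half-log steps.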

Read-out in test [7]: BCL2L11 (gene 10018)
In words: LTEA_HepaRG_BCL2L11: Life Technologies and Expression Analysis (LTEA) Assay for Bcl-2 (BCL2L11) gene using HepaRG (AID 2283473). Summed up:
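Cells were plated, cultured 48 h, switched to serum-free induction medium, then dosed in duplicate for 48 h at eight half-log concentrations up to 100 uM. Lysates underwent RNA isolation and TaqMan qRT-PCR; gain or loss versus DMSO was fitted.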

Read-out in test [8]: Apolipoprotein A-V (APOA5) gene, APOA5 (gene 116519)
In words: LTEA_HepaRG_APOA5: Life Technologies and Expression Analysis (LTEA) Assay for Apolipoprotein A-V (APOA5) gene using HepaRG (AID 2283474). In short, it runs like this: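 Human liver HepaRG cells are treated 48 h with test chemicals (100 uM top, half-log dilutions, 0.5% DMSO). APOA5 mRNA induction or loss is measured by qRT-PCR relative to vehicle.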

Read-out in test [9]: Apoptosis regulator Bcl-2 (Homo sapiens) (UniProt P10415)
Briefly: LTEA_HepaRG_BCL2: Life Technologies and Expression Analysis (LTEA) Assay for Bcl-2 gene using HepaRG (AID 2283475). In short, it runs like this: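 qRT-PCR read-out (Fluidigm TaqMan) of BCL2 transcript, normalised to three housekeeping genes, after 48 h chemical exposure of HepaRG cells; 8-point half-log series, top 100 uM, 0.5% DMSO vehicle. Gain or loss of signal fitted relative to DMSO baseline.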

Read-out in test [10]: Bcl-2 (BID) gene, BID (gene 637)
In words: LTEA_HepaRG_BID: Life Technologies and Expression Analysis (LTEA) Assay for Bcl-2 (BID) gene using HepaRG (AID 2283476). In short, it runs like this:
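HepaRG, 48 h exposure, 8-pt half-log series, top 100 uM, 0.5% DMSO vehicle, duplicates. Readout: BID mRNA by TaqMan qRT-PCR; housekeeping-normalized; bidirectional curve fit vs DMSO baseline.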

Read-out in test [11]: Caspase-3 (Homo sapiens) (UniProt P42574)
Briefly: LTEA_HepaRG_CASP3: Life Technologies and Expression Analysis (LTEA) Assay for cysteine-aspartic acid protease (CASP3) using HepaRG (AID 2283477). In short, it runs like this:
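In HepaRG liver cells dosed for 48 h at up to 100 uM (eight-point, duplicate), CASP3 expression changes are scored by qRT-PCR. Activity is fitted in both directions with 0.5% DMSO as baseline.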

Read-out in test [12]: Cytochrome P450 (CYP24A1), CYP24A1 (gene 1591)
In words: LTEA_HepaRG_CYP24A1: Life Technologies and Expression Analysis (LTEA) Assay for Cytochrome P450 (CYP24A1) using HepaRG (AID 2283478). In short, it runs like this: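 Human liver HepaRG cultures receive each chemical for 48 h across an eight-point half-log series topping at 100 uM in 0.5% DMSO. Induction or suppression of CYP24A1 mRNA is scored relative to vehicle after housekeeping-gene normalization.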

Read-out in test [13]: Cytochrome P450 (CYP1A2), CYP1A2 (gene 1544)
Briefly: LTEA_HepaRG_CYP1A2: Life Technologies and Expression Analysis (LTEA) Assay for Cytochrome P450 (CYP1A2) using HepaRG (AID 2283479).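 For AC50: TaqMan qRT-PCR transcript level normalized to ACTB GAPDH and POLR2A.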 In short, it runs like this:
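Assesses CYP1A2 mRNA in human HepaRG liver cells after 48 h chemical exposure at up to 100 uM. Values come from qRT-PCR with bidirectional curve fitting relative to DMSO.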

Read-out in test [14]: cysteine-aspartic acid protease (CASP8), CASP8 (gene 841)
In words: LTEA_HepaRG_CASP8: Life Technologies and Expression Analysis (LTEA) Assay for cysteine-aspartic acid protease (CASP8) using HepaRG (AID 2283480). In short, it runs like this:
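Concentration-response in duplicate up to 100 uM (half-log steps, 0.5% DMSO) on differentiated HepaRG cultures for 48 h. Expression change of CASP8 mRNA is determined by TaqMan qRT-PCR with housekeeping-gene normalization.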

Read-out in test [15]: Cytochrome P450 2C19 (Homo sapiens) (UniProt P33261)
In words: LTEA_HepaRG_CYP2C19: Life Technologies and Expression Analysis (LTEA) Assay for CYP2C19 using HepaRG (AID 2283482). In short, it runs like this: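 Human HepaRG liver cells received test chemicals for 48 h (highest 100 uM, half-log dilutions in 0.5% DMSO). CYP2C19 mRNA induction or loss is read by multiplexed qRT-PCR and fitted in both directions versus vehicle.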

Read-out in test [16]: CYP2C8 (gene 1558)
In words: LTEA_HepaRG_CYP2C8: Life Technologies and Expression Analysis (LTEA) Assay for CYP2C8 using HepaRG (AID 2283483). Summed up:
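This is a transcriptional endpoint in HepaRG cultures: 48 h exposure, highest concentration 100 uM. CYP2C8 mRNA is quantified by TaqMan qRT-PCR.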

Read-out in test [17]: CYP2C9 (gene 1559)
Briefly: LTEA_HepaRG_CYP2C9: Life Technologies and Expression Analysis (LTEA) Assay for CYP2C9 using HepaRG (AID 2283484). Summed up:
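Eight-point concentration-response (highest 100 uM, half-log dilutions) in HepaRG cells for 48 h; CYP2C9 expression by qRT-PCR normalized to ACTB, GAPDH, POLR2A. Bidirectional fit, DMSO baseline.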

Read-out in test [18]: CYP2E1 (gene 1571)
Briefly: LTEA_HepaRG_CYP2E1: Life Technologies and Expression Analysis (LTEA) Assay for CYP2E1 using HepaRG (AID 2283485). Summed up: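 CYP2E1 transcript was measured by TaqMan qRT-PCR in human HepaRG cultures after 48 h chemical exposure (top 100 uM, half-log steps, 0.5% DMSO vehicle). Housekeeping-gene normalization; gain or loss fitted relative to DMSO baseline.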

Read-out in test [19]: CYP4A11 (gene 1579)
In words: LTEA_HepaRG_CYP4A11: Life Technologies and Expression Analysis (LTEA) Assay for CYP4A11 using HepaRG (AID 2283486). Summed up:
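Readout is CYP4A11 mRNA induction or suppression (qRT-PCR, ACTB/GAPDH/POLR2A normalization) in human HepaRG cells after 48 h chemical treatment, concentrations to 100 uM in 0.5% DMSO, fitted bidirectionally against vehicle.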

Caspase-3 (Homo sapiens), sequence (P42574 whole entry, looked up): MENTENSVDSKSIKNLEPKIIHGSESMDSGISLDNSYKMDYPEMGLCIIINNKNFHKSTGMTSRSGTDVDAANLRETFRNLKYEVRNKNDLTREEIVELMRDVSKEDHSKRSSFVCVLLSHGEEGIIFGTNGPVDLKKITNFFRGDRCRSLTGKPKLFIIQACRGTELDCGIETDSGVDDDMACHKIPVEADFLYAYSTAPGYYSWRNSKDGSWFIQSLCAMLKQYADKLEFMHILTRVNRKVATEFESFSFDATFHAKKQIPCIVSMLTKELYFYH
Cytochrome P450 2C19 (Homo sapiens), sequence (P33261 whole entry, looked up): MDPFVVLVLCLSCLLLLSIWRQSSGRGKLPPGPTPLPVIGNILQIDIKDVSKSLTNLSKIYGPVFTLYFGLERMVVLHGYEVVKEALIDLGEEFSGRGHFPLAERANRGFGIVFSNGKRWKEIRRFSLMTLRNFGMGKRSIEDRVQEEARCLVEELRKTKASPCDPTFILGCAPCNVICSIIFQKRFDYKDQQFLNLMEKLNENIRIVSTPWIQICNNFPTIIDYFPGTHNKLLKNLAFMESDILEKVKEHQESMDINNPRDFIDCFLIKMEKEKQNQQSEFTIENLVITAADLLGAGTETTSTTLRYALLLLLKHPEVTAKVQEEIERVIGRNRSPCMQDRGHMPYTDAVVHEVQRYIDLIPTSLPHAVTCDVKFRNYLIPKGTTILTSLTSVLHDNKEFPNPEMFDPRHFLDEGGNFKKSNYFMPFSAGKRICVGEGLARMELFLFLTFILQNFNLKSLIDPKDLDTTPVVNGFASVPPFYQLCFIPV
Apoptosis regulator Bcl-2 (Homo sapiens), sequence (P10415 whole entry, looked up): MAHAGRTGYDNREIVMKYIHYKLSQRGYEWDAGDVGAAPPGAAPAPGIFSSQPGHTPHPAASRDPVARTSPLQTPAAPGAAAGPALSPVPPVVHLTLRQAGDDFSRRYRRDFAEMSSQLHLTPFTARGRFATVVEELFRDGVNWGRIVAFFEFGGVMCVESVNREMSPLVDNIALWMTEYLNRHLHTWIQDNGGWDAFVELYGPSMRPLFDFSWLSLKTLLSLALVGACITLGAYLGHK

With `NC=O`, the compound was called inactive in test [1], in [2], in [3], in [4], in test [5] and in [6]. For the same compound, the compound was called inactive in test [7], in [8], in [9], in [10], in test [11] and in [12]. In addition, the compound was called inactive in test [13], in test [14], in [15], in test [16], in [17] and in test [18]. Moreover, the compound was called inactive in [19].

With `CC(=O)O[C@]1(C(C)=O)CC[C@H]2[C@@H]3C=C(Cl)C4=CC(=O)[C@@H]5C[C@@H]5[C@]4(C)[C@H]3CC[C@@]21C`, the AC50 was 29.2 µM (active) in [1]; 50 µM (active) in test [4]; 50 µM (active) in test [6]; 84.3 µM (active) in test [8]; 0.00316 µM (active) in [12]; 78.7 µM (active) in test [13]. Besides, the half-maximal activity concentration (AC50) in test [15] was 63.5 µM (active); in test [17], 50 µM (active); in test [18], 36.9 µM (active). For the same compound, the result in test [2], in test [3], in test [5], in test [7], in [9] and in test [10] was inactive. Moreover, the call in test [11], in [14], in test [16] and in test [19] was inactive.

Take `C=CCCCCCCCCCCCC`: the result in test [1], in test [2], in test [3], in test [4], in [5] and in test [6] was inactive. Further, the outcome in test [7], in [8], in test [9], in [10], in [11] and in test [12] was inactive. Also, the call in [14], in [15], in [16], in test [17], in [18] and in [19] was inactive. The half-maximal activity concentration (AC50) in test [13] was 50 µM (active).
